The source of these data is publication PMC11062922 (Nature Chemical Biology, 2023).

Set-up in all cases: species or system human, MV4-11 + K-562 + COLO205 + SK-N-BE2 + OVCAR-8
The subject of one assay is AURKB. Conditions: read-out: apparent Kd, compound concentrations: 100 nM and 1000 nM (sheet 'Samples'), n = 1.
Another assay deals with EGFR. To be noted: read-out: apparent Kd; compound concentrations: 100 nM and 1000 nM (sheet 'Samples'), CATDS: 0.10899892771168; n = 1.
A further assay concerns HSP90B1. To be noted: read-out: apparent Kd; compound concentrations:100 nM and 1000 nM (sheet 'Samples'); n = 1.
For the next assay, the system named is MAP2K2. Conditions: read-out: apparent Kd; compound concentrations:100 nM and 1000 nM (sheet 'Samples'); n = 1.
Another assay relates to MAP2K5. Conditions: read-out: apparent Kd, n = 1.
Another assay deals with PTK6. To be noted: read-out: apparent Kd, n = 1.
The test system of the next assay is RET. To be noted: read-out: apparent Kd; compound concentrations:100 nM and 1000 nM (sheet 'Samples'); n = 1.
A further assay relates to BMP2K. To be noted: read-out: apparent Kd; compound concentrations:100 nM and 1000 nM (sheet 'Samples'); n = 1.
A further assay concerns MAP3K1. To be noted: read-out: apparent Kd; compound concentrations:100 nM and 1000 nM (sheet 'Samples'); n = 1.
A further assay has as its system MAP4K5. Conditions: read-out: apparent Kd; compound concentrations:100 nM and 1000 nM (sheet 'Samples'); n = 1.
For a further assay, the system named is MAPK6. Conditions: read-out: apparent Kd; compound concentrations:100 nM and 1000 nM (sheet 'Samples'); n = 1.
Another assay relates to PIK3CD. Conditions: read-out: apparent Kd; compound concentrations:100 nM and 1000 nM (sheet 'Samples'); n = 1.
A further assay deals with CAMK2B. To be noted: read-out: apparent Kd, compound concentrations: 100 nM and 1000 nM (sheet 'Samples'), n = 1.
The next assay relates to BUB1. Conditions: read-out: apparent Kd; compound concentrations: 100 nM and 1000 nM (sheet 'Samples'), CATDS: 0.15968057437579899; n = 1.
Another assay has as its system FN3K. Conditions: read-out: apparent Kd; compound concentrations: 100 nM and 1000 nM (sheet 'Samples'), CATDS: 0.15794853926882399; n = 1.
In another assay the test system is ICK. To be noted: read-out: apparent Kd; compound concentrations: 100 nM and 1000 nM (sheet 'Samples'), CATDS: 0.184620648021635; n = 1.
Another assay concerns MAPKAPK2. Conditions: read-out: apparent Kd; compound concentrations: 100 nM and 1000 nM (sheet 'Samples'), CATDS: 0.25784854376508698; n = 1.
A further assay deals with AXL. Conditions: read-out: apparent Kd; compound concentrations:100 nM and 1000 nM (sheet 'Samples'); n = 1.
The test system of a further assay is EIF2AK1. To be noted: read-out: apparent Kd, n = 1.
The test system of a further assay is BMPR2. Conditions: read-out: apparent Kd; compound concentrations: 100 nM and 1000 nM (sheet 'Samples'), CATDS: 6.92108143191002E-2; n = 1.
The test system of another assay is CDC7. To be noted: read-out: apparent Kd; compound concentrations: 100 nM and 1000 nM (sheet 'Samples'), CATDS: 7.2811960251287902E-2; n = 1.
For the next assay, the system named is CLK1. To be noted: read-out: apparent Kd; compound concentrations: 100 nM and 1000 nM (sheet 'Samples'), CATDS: 6.6251473023667004E-2; n = 1.
Another assay deals with CLK4. To be noted: read-out: apparent Kd; compound concentrations: 100 nM and 1000 nM (sheet 'Samples'), CATDS: 8.9206642022587504E-2; n = 1.
In a further assay the test system is CSNK2A1;CSNK2A3. To be noted: read-out: apparent Kd; compound concentrations: 100 nM and 1000 nM (sheet 'Samples'), CATDS: 8.9230390485803696E-2; n = 1.
Another assay deals with CSNK2A2. Conditions: read-out: apparent Kd; compound concentrations: 100 nM and 1000 nM (sheet 'Samples'), CATDS: 7.4198005881570203E-2; n = 1.
The test system of the next assay is GAK. Conditions: read-out: apparent Kd; compound concentrations: 100 nM and 1000 nM (sheet 'Samples'), CATDS: 0.232195819387676; n = 1.
The test system of the next assay is JAK1. To be noted: read-out: apparent Kd; compound concentrations: 100 nM and 1000 nM (sheet 'Samples'), CATDS: 8.5496102279709801E-2; n = 1.
Another assay has as its system PI4KB. Conditions: read-out: apparent Kd; compound concentrations: 100 nM and 1000 nM (sheet 'Samples'), CATDS: 0.18235028668709399; n = 1.
Another assay relates to PIK3C2B. To be noted: read-out: apparent Kd; compound concentrations: 100 nM and 1000 nM (sheet 'Samples'), CATDS: 7.7184460843741698E-2; n = 1.
A further assay relates to RIOK2. Conditions: read-out: apparent Kd; compound concentrations: 100 nM and 1000 nM (sheet 'Samples'), CATDS: 5.9872886906535798E-2; n = 1.
Another assay relates to TNIK. To be noted: read-out: apparent Kd; compound concentrations: 100 nM and 1000 nM (sheet 'Samples'), CATDS: 7.3078421719639103E-2; n = 1.
For another assay, the system named is MAP3K4. To be noted: read-out: apparent Kd; compound concentrations: 100 nM and 1000 nM (sheet 'Samples'), CATDS: 6.3313755179161796E-2; n = 1.
Another assay deals with MAP4K2. Conditions: read-out: apparent Kd; compound concentrations: 100 nM and 1000 nM (sheet 'Samples'), CATDS: 8.0363217180658503E-2; n = 1.
A further assay deals with MAP4K3. Conditions: read-out: apparent Kd; compound concentrations: 100 nM and 1000 nM (sheet 'Samples'), CATDS: 7.0061337897802001E-2; n = 1.
The subject of another assay is NEK2. Conditions: read-out: apparent Kd; compound concentrations: 100 nM and 1000 nM (sheet 'Samples'), CATDS: 7.0707362303254903E-2; n = 1.
For a further assay, the system named is RIPK3. Conditions: read-out: apparent Kd; compound concentrations: 100 nM and 1000 nM (sheet 'Samples'), CATDS: 5.9468743018389697E-2; n = 1.
A further assay has as its system STK3. To be noted: read-out: apparent Kd; compound concentrations: 100 nM and 1000 nM (sheet 'Samples'), CATDS: 6.0873779479402902E-2; n = 1.
A further assay deals with STK4. Conditions: read-out: apparent Kd; compound concentrations: 100 nM and 1000 nM (sheet 'Samples'), CATDS: 7.2736683737858396E-2; n = 1.
The subject of a further assay is YES1. Conditions: read-out: apparent Kd; compound concentrations: 100 nM and 1000 nM (sheet 'Samples'), CATDS: 8.4422564435587905E-2; n = 1.
Setting [1] is: compound concentrations:100 nM and 1000 nM (sheet 'Samples').

Molecules are shown by their SMILES. Where two headings read alike, the source gives them in different places.

With `COc1cc2c(Nc3ccc(NC(=O)c4ccccc4)cc3)ncnc2cc1OCCCN1CCOCC1` [GSK301329A], the potency estimated from few doses in the assay on AURKB (CATDS: 0.55138330390134005) was 50.7 nM; with EGFR it was 1470 nM; with HSP90B1, 1090 nM; in the assay with MAP2K2 it was 1940 nM; with MAP2K5 (setting [1]), 238 nM; with PTK6 (setting [1]), 487 nM. For the same compound, in the assay with RET, the potency estimated from few doses is 1450 nM.
On to `C[C@@H](Oc1cc(-n2cnc3ccc(OCC4CCN(C)CC4)cc32)sc1C(N)=O)c1ccccc1Cl` [GSK571989A], for which the potency estimated from few doses in the assay on BMP2K was 1870 nM; in the assay with MAP3K1 it was 1600 nM; in the assay on MAP4K5 it was 1670 nM; in the assay with MAPK6, 1540 nM; in the assay with PIK3CD, 185 nM.
Consider `Cc1ccc2c(-c3ccnc(Nc4ccc5c(c4)OCCO5)n3)c(-c3ccc(C(F)(F)F)cc3)nn2n1` [GW832467X], for which the potency estimated from few doses with CAMK2B (CATDS: 1) was 475 nM.
Consider `CSc1ccc(-c2nc3n(c2-c2ccncc2)CCC3)cc1` [SKF-105561], for which the potency estimated from few doses in the assay with BUB1 is 2300 nM; in the assay with CAMK2B (CATDS: 0.32138183230231099), 557 nM; in the assay with FN3K, 2370 nM; with ICK, 1580 nM; with MAPKAPK2, 803 nM.
In the case of `Cc1cccc(CC(=O)N2CCc3c2ccc(-c2cn(C)c4ncnc(N)c24)c3F)n1` [GSK2656157], the potency estimated from few doses in the assay with AXL is 503 nM; in the assay on EIF2AK1 (setting [1]), 751 nM.
Regarding `COC(=O)c1ccc2c(c1)C(=Cc1cc(Br)c(O)c(Br)c1)C(=O)N2` [GW405841X], the potency estimated from few doses is 1220 nM in the assay with BMPR2; 1070 nM in the assay with CDC7; 1380 nM in the assay on CLK1; 668 nM in the assay on CLK4; 667 nM in the assay with CSNK2A1;CSNK2A3; 1020 nM in the assay with CSNK2A2. For the same compound, the potency estimated from few doses in the assay with GAK was 138 nM; in the assay with JAK1 it was 731 nM; in the assay with PI4KB, 194 nM; with PIK3C2B, 924 nM; in the assay on RIOK2, 1910 nM; in the assay on TNIK, 1060 nM.
`Cn1cc(-c2ccc3c(c2)CCN3C(=O)Cc2ccccc2Cl)c2c(N)ncnc21` [GSK2608885A]: the potency estimated from few doses in the assay with AURKB (CATDS: 9.3884210166783694E-2) was 825 nM; in the assay with CAMK2B (CATDS: 0.10460822503909301) it was 685 nM; in the assay on EIF2AK1 (compound concentrations: 100 nM and 1000 nM (sheet 'Samples'), CATDS: 6.5022580640831398E-2) it was 1790 nM; in the assay on MAP2K5 (compound concentrations: 100 nM and 1000 nM (sheet 'Samples'), CATDS: 0.13171106930199999), 478 nM; with MAP3K4, 1920 nM; in the assay on MAP4K2 it was 1110 nM. Further, the potency estimated from few doses was 1490 nM in the assay on MAP4K3; 1460 nM in the assay on NEK2; 781 nM in the assay with PTK6 (compound concentrations: 100 nM and 1000 nM (sheet 'Samples'), CATDS: 9.6831640225396698E-2); 2280 nM in the assay on RIPK3; 2130 nM in the assay on STK3; 1370 nM with STK4. The potency estimated from few doses with YES1 was 1000 nM.
